The values below come from article PMC7862700, “An all-to-all approach to the identification of sequence-specific readers for epigenetic DNA modifications on cytosine”.

What all share (assay): DAPPL (digital affinity profiling via proximity ligation, sequencing); 10 mM Tris-HCl pH 7.5, 50 mM NaCl, 1 mM DTT, 4% glycerol, room temperature, 30 min; GST-TFs on glutathione beads, 16-mer random dsDNA library, 0.1% formaldehyde crosslink after washing; high values mean tight binding
The target of one test is T1, FLI1 (Homo sapiens, UniProt Q01543 1-452).
T1 sequence: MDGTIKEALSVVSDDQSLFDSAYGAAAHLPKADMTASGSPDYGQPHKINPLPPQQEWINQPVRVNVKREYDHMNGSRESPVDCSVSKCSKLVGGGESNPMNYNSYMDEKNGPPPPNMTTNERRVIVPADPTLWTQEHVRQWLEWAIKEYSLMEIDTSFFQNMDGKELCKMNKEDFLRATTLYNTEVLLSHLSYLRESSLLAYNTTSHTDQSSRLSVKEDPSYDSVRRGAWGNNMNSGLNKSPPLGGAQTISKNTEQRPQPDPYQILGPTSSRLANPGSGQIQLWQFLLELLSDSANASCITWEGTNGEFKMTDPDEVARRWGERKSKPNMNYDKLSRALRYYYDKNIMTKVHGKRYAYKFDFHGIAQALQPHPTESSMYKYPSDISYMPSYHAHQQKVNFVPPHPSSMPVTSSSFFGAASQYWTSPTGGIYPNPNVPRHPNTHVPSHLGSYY
The following applies: protein: recombinant; tags: N-terminal GST; dsDNA, one strand shown. In short, it runs like this: (§1)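 After expression in yeast as GST fusions, human transcription factors were bound to glutathione beads, DNA-barcoded and mixed with a tag-only sample. The pools were incubated with 200 nmole of a 16-mer random double-stranded DNA library in Tris/NaCl/DTT/glycerol buffer (30 min, room temperature), washed and crosslinked with 0.1% formaldehyde. Proximity ligation with BsaI/T4 ligase ran for 1 h at 37 °C, before PCR amplification and sequencing on an Illumina NextSeq500. Binding signal is a hexamer's read frequency for a factor divided by its frequency for the tag-only sample.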

For a further test, the target named is T2, ELK1 (Homo sapiens, UniProt P19419 1-428).
T2 sequence: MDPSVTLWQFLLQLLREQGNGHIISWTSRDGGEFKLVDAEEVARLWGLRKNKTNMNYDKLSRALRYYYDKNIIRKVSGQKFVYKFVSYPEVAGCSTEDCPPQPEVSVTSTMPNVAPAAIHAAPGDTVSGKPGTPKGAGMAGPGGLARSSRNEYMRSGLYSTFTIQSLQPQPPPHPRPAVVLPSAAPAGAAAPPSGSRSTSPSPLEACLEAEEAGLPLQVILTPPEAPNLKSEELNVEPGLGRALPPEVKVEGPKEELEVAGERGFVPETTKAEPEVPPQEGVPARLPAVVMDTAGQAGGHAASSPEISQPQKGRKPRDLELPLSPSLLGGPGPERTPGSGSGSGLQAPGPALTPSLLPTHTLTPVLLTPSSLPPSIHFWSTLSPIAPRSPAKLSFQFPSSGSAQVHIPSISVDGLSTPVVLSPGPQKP
The following applies: protein: recombinant; tags: N-terminal GST; dsDNA, one strand shown. In short, it runs like this: as §1

Another test addresses T3, GABPA (Homo sapiens, UniProt Q06546 1-454).
T3 sequence: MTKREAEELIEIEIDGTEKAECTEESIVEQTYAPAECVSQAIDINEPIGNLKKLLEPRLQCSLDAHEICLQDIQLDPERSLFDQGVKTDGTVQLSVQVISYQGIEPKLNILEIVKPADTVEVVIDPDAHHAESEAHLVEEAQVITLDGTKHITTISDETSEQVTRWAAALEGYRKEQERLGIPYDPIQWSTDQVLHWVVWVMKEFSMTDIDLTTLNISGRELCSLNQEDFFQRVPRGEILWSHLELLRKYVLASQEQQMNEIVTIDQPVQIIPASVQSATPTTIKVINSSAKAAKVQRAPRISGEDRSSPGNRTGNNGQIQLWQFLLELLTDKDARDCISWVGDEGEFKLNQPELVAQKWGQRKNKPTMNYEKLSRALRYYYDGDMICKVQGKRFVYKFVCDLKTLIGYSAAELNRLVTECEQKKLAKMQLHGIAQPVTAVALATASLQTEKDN
The following applies: protein: recombinant; tags: N-terminal GST; dsDNA, one strand shown. In short, it runs like this:
as §1

A further test has as its target T4, ERG (Homo sapiens, UniProt P11308 1-479).
T4 sequence: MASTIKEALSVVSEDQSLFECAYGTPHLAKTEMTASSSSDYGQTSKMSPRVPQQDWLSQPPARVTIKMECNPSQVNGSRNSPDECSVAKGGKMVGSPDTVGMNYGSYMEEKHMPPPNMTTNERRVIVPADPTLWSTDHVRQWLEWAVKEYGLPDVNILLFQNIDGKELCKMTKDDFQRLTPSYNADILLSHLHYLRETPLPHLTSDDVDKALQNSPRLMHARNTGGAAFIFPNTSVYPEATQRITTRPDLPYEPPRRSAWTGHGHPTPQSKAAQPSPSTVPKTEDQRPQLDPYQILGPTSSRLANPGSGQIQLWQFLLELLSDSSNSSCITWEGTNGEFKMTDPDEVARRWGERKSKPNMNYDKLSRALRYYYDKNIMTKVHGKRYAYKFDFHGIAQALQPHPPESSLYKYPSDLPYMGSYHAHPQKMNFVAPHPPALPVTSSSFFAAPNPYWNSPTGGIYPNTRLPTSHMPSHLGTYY
The following applies: protein: recombinant; tags: N-terminal GST; dsDNA, one strand shown. In short, it runs like this:
as §1

In a further test the target is ELF1 (Homo sapiens, UniProt P32519 1-619). The following applies: protein: recombinant; tags: N-terminal GST; dsDNA, one strand shown. In short, it runs like this:
as §1

Another test has as its target T5, EHF (Homo sapiens, UniProt Q9NZC4 1-300).
T5 sequence: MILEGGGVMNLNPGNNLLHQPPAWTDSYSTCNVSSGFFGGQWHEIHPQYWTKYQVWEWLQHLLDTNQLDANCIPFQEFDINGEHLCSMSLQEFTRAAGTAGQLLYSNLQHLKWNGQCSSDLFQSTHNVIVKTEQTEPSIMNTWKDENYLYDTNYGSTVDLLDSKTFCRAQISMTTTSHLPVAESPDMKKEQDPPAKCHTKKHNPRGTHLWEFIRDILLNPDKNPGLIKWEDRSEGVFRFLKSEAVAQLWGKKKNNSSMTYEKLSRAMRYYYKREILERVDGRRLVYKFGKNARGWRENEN
Particulars: protein: recombinant; tags: N-terminal GST; dsDNA, one strand shown. In short, it runs like this:
as §1

The target of a further test is SPI1 (Homo sapiens, UniProt P17947 1-270). Particulars: protein: recombinant; tags: N-terminal GST; dsDNA, one strand shown. In short, it runs like this: as §1
Another test concerns the target SPIB (Homo sapiens, UniProt Q01892 1-262). The following applies: protein: recombinant; tags: N-terminal GST; dsDNA, one strand shown. In short, it runs like this:
as §1

The next test concerns the target T6, ELK3 (Homo sapiens, UniProt P41970 1-407).
T6 sequence: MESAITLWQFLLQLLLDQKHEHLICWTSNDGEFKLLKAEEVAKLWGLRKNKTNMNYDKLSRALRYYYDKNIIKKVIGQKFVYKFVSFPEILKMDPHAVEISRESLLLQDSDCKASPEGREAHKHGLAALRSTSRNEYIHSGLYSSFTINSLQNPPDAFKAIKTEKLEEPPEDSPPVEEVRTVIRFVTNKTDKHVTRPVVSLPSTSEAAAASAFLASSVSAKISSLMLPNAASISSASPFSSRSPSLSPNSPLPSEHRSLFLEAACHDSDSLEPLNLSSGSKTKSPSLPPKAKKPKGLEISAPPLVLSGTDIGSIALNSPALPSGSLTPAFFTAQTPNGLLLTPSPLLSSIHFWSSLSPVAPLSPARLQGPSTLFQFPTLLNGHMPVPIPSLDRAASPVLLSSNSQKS
Particulars: protein: recombinant; tags: N-terminal GST; dsDNA, one strand shown. In short, it runs like this:
as §1

For the next test, the target named is T7, FEV (Homo sapiens, UniProt Q99581 1-238).
T7 sequence: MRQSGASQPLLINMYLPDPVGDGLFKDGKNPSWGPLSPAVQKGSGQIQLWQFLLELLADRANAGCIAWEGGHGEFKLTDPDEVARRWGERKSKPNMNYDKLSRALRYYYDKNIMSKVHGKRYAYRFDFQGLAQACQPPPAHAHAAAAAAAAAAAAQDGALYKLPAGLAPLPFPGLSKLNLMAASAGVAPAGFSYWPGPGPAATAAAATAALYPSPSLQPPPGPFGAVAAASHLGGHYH
Particulars: protein: recombinant; tags: N-terminal GST; dsDNA, one strand shown. In short, it runs like this: as §1

Another test addresses ETV5 (Homo sapiens, UniProt P41161 1-510). Particulars: protein: recombinant; tags: N-terminal GST; dsDNA, one strand shown. In short, it runs like this:
as §1

A further test addresses HSF1 (Homo sapiens, UniProt Q00613 1-529). Particulars: protein: recombinant; tags: N-terminal GST; chain copies: 3; dsDNA, one strand shown. In short, it runs like this:
as §1

The next test addresses T8, SPIC (Homo sapiens, UniProt Q8N5J4 1-248).
T8 sequence: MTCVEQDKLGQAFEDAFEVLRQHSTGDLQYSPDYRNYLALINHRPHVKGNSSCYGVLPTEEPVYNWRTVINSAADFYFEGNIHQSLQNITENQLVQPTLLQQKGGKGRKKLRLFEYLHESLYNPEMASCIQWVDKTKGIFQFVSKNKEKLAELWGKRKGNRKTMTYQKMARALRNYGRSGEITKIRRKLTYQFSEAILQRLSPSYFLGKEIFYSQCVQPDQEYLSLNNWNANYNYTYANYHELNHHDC
Particulars: protein: recombinant; tags: N-terminal GST; dsDNA, one strand shown. In short, it runs like this: as §1

The target in a further test is ELF4 (Homo sapiens, UniProt Q99607 1-663). Particulars: protein: recombinant; tags: N-terminal GST; dsDNA, one strand shown. In short, it runs like this:
as §1

The target in the next test is T9, ELK4 (Homo sapiens, UniProt P28324-2 1-405).
T9 sequence: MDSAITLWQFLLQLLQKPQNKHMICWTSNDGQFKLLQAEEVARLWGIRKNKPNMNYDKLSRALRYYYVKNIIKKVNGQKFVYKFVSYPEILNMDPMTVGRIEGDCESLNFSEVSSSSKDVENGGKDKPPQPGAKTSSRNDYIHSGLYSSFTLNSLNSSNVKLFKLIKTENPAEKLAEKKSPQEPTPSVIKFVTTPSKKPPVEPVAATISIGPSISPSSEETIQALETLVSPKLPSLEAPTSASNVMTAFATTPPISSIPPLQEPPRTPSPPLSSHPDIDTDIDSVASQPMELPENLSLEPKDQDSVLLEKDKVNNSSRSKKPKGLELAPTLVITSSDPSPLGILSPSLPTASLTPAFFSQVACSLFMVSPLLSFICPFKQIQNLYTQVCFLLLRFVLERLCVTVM
Particulars: protein: recombinant; tags: N-terminal GST; dsDNA, one strand shown. In short, it runs like this: as §1

The target of a further test is T10, ETV2 (Homo sapiens, UniProt O00321 1-342).
T10 sequence: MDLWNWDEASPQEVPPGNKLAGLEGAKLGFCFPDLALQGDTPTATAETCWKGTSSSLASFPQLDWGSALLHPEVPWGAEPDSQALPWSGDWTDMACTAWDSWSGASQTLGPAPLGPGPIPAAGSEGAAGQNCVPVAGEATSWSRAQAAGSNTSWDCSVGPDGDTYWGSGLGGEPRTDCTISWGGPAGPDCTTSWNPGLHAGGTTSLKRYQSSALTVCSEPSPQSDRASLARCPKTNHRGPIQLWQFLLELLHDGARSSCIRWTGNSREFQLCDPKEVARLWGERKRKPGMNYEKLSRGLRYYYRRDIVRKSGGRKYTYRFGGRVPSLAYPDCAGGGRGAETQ
Particulars: protein: recombinant; tags: N-terminal GST; dsDNA, one strand shown. In short, it runs like this:
as §1

Another test concerns the target T11, ELF3 (Homo sapiens, UniProt P78545 1-371).
T11 sequence: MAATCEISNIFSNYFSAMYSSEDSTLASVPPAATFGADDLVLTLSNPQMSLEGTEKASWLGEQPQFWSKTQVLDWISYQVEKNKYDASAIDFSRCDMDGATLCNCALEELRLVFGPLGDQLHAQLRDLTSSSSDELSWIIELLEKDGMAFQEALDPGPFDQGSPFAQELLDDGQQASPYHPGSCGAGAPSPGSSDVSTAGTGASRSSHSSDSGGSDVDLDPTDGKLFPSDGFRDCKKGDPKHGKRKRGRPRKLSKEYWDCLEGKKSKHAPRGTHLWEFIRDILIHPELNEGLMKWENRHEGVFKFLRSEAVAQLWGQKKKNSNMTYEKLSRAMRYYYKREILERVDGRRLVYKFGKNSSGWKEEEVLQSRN
Particulars: protein: recombinant; tags: N-terminal GST; dsDNA, one strand shown. In short, it runs like this: as §1

The target of the next test is CRX (Homo sapiens, UniProt O43186 1-299). The following applies: protein: recombinant; tags: N-terminal GST; dsDNA, one strand shown. In short, it runs like this: as §1
For a further test, the target named is ETV1 (Homo sapiens, UniProt P50549 1-477). Particulars: protein: recombinant; tags: N-terminal GST; dsDNA, one strand shown. In short, it runs like this:
as §1

Chain of CRX (O43186 whole entry): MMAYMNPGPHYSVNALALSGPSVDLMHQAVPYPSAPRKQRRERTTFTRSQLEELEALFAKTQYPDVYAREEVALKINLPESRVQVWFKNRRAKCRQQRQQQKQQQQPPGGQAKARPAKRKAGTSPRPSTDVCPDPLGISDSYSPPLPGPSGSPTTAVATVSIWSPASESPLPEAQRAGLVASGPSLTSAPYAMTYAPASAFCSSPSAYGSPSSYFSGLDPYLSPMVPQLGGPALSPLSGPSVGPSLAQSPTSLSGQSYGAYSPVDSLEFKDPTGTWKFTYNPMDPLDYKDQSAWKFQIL
Chain of ELF1 (P32519 whole entry): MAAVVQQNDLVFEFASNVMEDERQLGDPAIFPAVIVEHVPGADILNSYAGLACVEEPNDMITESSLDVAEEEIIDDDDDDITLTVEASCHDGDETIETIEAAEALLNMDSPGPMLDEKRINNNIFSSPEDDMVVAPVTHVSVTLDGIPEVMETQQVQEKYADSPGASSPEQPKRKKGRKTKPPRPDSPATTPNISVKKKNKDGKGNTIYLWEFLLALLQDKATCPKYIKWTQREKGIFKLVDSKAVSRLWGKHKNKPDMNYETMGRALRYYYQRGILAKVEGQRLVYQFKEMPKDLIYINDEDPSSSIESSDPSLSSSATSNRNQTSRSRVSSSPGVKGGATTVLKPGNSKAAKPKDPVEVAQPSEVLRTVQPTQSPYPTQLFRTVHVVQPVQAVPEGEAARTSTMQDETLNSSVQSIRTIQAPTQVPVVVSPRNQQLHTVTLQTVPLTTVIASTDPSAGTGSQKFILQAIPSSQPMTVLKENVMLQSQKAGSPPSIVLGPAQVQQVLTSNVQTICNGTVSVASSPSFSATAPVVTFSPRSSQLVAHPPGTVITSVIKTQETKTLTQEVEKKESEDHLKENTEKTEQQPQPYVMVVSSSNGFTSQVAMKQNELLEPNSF
Chain of HSF1 (Q00613 whole entry): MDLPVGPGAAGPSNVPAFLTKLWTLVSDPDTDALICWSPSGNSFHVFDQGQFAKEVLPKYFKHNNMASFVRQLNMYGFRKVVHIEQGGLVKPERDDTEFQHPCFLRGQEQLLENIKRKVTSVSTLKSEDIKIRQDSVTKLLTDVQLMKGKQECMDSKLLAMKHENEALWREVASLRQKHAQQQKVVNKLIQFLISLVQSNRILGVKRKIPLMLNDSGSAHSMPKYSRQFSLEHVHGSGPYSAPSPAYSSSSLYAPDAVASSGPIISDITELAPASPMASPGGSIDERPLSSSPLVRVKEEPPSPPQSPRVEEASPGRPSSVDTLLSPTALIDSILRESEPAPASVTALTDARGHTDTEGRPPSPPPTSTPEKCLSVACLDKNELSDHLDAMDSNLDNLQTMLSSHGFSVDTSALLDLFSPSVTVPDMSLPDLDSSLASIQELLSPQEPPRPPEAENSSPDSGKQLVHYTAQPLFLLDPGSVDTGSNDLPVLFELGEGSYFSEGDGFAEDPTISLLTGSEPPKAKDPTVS
Chain of ETV1 (P50549 whole entry): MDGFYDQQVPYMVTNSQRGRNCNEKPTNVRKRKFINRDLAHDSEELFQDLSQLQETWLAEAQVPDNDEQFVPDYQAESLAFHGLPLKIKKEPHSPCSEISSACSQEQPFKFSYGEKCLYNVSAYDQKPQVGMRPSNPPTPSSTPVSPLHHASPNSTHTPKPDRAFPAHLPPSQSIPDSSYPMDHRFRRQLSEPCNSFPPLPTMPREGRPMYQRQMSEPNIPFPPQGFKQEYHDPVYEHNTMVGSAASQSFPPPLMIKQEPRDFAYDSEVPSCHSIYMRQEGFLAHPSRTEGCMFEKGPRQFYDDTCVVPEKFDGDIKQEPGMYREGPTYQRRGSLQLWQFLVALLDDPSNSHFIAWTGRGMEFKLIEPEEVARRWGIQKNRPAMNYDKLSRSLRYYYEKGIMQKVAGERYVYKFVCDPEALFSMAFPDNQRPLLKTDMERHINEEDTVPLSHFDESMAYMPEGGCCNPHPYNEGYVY
Chain of SPIB (Q01892 whole entry): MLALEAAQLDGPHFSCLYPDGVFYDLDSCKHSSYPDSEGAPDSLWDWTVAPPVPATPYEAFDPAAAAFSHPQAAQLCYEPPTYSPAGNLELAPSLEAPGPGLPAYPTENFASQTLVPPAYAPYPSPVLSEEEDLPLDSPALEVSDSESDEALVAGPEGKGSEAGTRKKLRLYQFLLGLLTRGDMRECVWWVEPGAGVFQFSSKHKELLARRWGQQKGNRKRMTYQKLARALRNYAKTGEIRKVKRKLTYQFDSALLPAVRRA
Chain of ELF4 (Q99607 whole entry): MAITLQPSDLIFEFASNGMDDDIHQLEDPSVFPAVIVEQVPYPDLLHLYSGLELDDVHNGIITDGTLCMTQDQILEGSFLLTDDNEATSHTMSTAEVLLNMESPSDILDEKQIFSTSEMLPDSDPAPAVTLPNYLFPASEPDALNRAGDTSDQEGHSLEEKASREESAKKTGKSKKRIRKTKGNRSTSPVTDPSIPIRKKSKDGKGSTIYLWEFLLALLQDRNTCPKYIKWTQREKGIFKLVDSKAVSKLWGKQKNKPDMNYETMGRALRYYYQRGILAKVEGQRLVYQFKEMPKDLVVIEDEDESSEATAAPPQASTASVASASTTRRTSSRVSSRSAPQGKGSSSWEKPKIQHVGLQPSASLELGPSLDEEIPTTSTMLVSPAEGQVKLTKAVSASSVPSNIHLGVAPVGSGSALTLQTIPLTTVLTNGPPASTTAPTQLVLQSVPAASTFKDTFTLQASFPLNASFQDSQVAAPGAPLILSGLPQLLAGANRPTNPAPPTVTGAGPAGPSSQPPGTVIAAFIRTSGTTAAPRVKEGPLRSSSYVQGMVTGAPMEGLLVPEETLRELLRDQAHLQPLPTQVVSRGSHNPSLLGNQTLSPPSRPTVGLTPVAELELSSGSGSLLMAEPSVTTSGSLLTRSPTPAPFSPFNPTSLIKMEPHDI
Chain of ETV5 (P41161 whole entry): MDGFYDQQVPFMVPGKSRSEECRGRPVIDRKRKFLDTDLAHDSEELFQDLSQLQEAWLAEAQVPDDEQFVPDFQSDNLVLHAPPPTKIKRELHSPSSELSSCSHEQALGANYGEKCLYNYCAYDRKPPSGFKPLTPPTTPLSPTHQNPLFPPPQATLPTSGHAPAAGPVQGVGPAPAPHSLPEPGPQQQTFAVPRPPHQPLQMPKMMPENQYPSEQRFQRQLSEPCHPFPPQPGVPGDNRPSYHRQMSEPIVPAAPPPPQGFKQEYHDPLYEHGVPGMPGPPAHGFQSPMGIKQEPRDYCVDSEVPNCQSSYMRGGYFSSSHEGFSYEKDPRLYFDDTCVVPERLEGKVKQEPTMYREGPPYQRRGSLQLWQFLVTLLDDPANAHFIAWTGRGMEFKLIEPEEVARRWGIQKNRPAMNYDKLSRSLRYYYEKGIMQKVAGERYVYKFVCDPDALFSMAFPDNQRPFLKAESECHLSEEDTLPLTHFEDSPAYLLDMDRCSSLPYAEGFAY

In the case of ATCCAC, the binding signal in the test with FLI1 was 1.23 fold enrichment (6-mer frequency, TF over GST control); in the test with ELK1, 1.28 fold enrichment (6-mer frequency, TF over GST control); in the test with GABPA, 1.32 fold enrichment (6-mer frequency, TF over GST control); in the test with ERG it was 1.22 fold enrichment (6-mer frequency, TF over GST control); with ELF1 it was 1.22 fold enrichment (6-mer frequency, TF over GST control); with EHF it was 1.25 fold enrichment (6-mer frequency, TF over GST control). Besides, the binding signal was 1.15 fold enrichment (6-mer frequency, TF over GST control) with SPI1; 1.19 fold enrichment (6-mer frequency, TF over GST control) with SPIB; 1.27 fold enrichment (6-mer frequency, TF over GST control) in the test with ELK3; 1.14 fold enrichment (6-mer frequency, TF over GST control) with FEV; 1.18 fold enrichment (6-mer frequency, TF over GST control) with ETV5; 1.36 fold enrichment (6-mer frequency, TF over GST control) with HSF1. Also, the binding signal with SPIC was 1.24 fold enrichment (6-mer frequency, TF over GST control); in the test with ELF4, 1.22 fold enrichment (6-mer frequency, TF over GST control); with ELK4 it was 1.32 fold enrichment (6-mer frequency, TF over GST control); with ETV2, 1.23 fold enrichment (6-mer frequency, TF over GST control); with ELF3, 1.14 fold enrichment (6-mer frequency, TF over GST control); in the test with CRX, 1.48 fold enrichment (6-mer frequency, TF over GST control). Moreover, the binding signal with ETV1 was 1.2 fold enrichment (6-mer frequency, TF over GST control).
